From PubChem BioAssay
Only some compounds are listed: those with a hit (about 3.5% of all), similar ones and a draw of the others.
GPR151 ag: activates the human receptor GPR151. Q8TDV0. PathHunter beta-arrestin GPR151 cells, luminescence. activation, % at 11.2 µM. 650,000 compounds, 1% hits; in the data active = activation above about 4.9%;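 note: 0% = median of compound wells and 100% = cells with positive control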
TEAD-YAP block: TEAD-YAP interaction inhibition; HEK-TIYL cells, TEAD-Gal4/YAP UAS-luciferase luminescence; inhibition, % at 9.12 µM; 640,000 compounds, 1.4% hits; AID 1259422; in the data active = inhibition above about 32%;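 note: 0% = median of test compound wells and 100% = reference inhibitor wells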
FBW7 activator: activators of human E3 ligase FBW7; 650,000 compounds, 0.13% hits; normalized activity (activation), % at 26.1 µM; AID 1259310; AlphaScreen FBW7–phospho-cyclin E peptide binding, activator screen; in the data active = normalized activity above about 1.9%;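 note: purified mutant Fbw7 with reduced substrate affinity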
MITF inh: human MITF inhibition, primary screen; inhibition, % at 2.6 µM; O75030; 650,000 compounds, 0.91% hits; AlphaScreen MITF homodimerization, bead proximity signal; in the data active = inhibition above about 50%;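 note: 0% = vehicle wells with protein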
Target sequence (O75030 whole entry, looked up): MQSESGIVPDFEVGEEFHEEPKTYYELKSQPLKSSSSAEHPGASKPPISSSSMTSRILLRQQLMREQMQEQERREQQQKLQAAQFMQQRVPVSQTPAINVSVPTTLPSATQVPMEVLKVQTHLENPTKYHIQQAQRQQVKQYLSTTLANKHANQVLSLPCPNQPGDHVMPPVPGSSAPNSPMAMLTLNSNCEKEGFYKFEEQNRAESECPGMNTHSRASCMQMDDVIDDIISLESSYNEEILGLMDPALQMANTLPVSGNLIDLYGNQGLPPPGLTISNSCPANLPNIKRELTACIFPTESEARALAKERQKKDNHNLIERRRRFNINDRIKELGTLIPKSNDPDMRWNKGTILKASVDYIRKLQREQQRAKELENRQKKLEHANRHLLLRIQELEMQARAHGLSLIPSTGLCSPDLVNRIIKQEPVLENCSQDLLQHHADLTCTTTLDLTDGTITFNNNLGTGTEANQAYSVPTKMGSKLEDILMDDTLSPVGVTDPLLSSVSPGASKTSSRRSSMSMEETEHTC
Numbers without * were called inactive.

SMILES | GPR151 ag | TEAD-YAP block | FBW7 activator | MITF inh
COc1cccc(-c2cn3cc(-c4ccc(F)cc4)nc3n2C)c1 | 0.6 | 70.4* | -0.1 | 0.9
O=c1cc(N2CCN(c3ccccc3F)CC2)[nH]c(=O)n1-c1ccccc1 | 1.6 | 12.7 | 0.0 | 6.1
CCOc1ccc(NC(=O)CC2S/C(=N\N=C\c3ccc(O)c(OC)c3)NC2=O)cc1 (centres undefined) | -0.7 | -11.6 | -0.1 | 5.1
CCCC1(C2CCN(C(=O)CC(C)CC)CC2)NC(=O)N(Cc2ccco2)C1=O (centres undefined) | -1.6 | 6.4 | 0.2 | 11.6
COc1ccccc1CCNC(=O)c1ccc2c(c1)CC(c1nc3ccc(-c4ccnc(N)n4)cc3[nH]1)CO2 (centres undefined) | -0.6 | 28.8 | 3.0* | -7.3
CN(C)c1ccc(/C=C2/C(=N)N3N=C(C4CCCCC4)SC3=NC2=O)cc1 | -1.4 | -9.4 | 0.0 | -2.7
Fc1ccccc1Nc1nc(NCc2ccccc2)c2ccccc2n1 | 3.2 | 47.5* | -0.1 | -26.0
N#CC1=C(N)Oc2cc(N)ccc2C1c1cccc([N+](=O)[O-])c1 (centres undefined) | 1.4 | 40.4* | 0.3 | -2.2
Cc1sc(NC(=O)COc2ccccc2)c(C(N)=O)c1-c1ccccc1 | -0.1 | 74.9* | 0.1 | 3.7
COc1cc(C2C(C#N)=C(N)N(N(C)C)C3=C2C(=O)CC(c2ccccc2)C3)cc(OC)c1OC (centres undefined) | -0.3 | 56.9* | -0.2 | -1.8
CCN(C1=C(Cl)C(=O)N(c2ccccc2)C1=O)c1ccccc1 | -0.2 | 6.1 | -0.2 | 7.3
COc1cc(/C=C2\SC(=Nc3ccccc3OC)NC2=O)ccc1O | -1.9 | 56.8* | 0.5 | 2.4
O=C(O)CCCN1C(=O)/C(=C/c2ccccc2F)SC1=S | 1.5 | 54.2* | 0.3 | 12.0
COc1ccc(CN2CCN(CCOCCO)CC2)cc1 | 1.5 | 5.5 | 0.1 | 14.5
COc1ccc(C(=O)OCCCC(=O)c2ccc(F)cc2)c(OC)c1 | 2.1 | -0.4 | 0.0 | 6.2
CCOC(=O)c1sc(N/N=C/c2ccccc2O)nc1C | 1.0 | 49.5* | -0.1 | 7.4
Cc1ccc2c(c1)C(c1ccccc1)N(C(=O)c1ccco1)CC(=O)N2 (centres undefined) | 1.8 | 5.6 | 0.1 | -4.2
CCCCP(=Nc1ccccc1)(N(CC)CC)N(CC)CC | 1.2 | 92.1* | 0.2 | 8.4
CCc1ccc2oc(-c3ccc(N)cc3O)nc2c1 | -1.8 | 69.1* | 0.0 | -0.2
O=C(CNC(=S)N(Cc1ccccc1)Cc1cccs1)NCc1ccccc1 | -0.4 | 2.7 | 0.8 | 16.0
Cc1ccc(S(=O)(=O)C2(C(=O)N3CC(C)CC(C)C3)CC2)cc1 (centres undefined) | 0.0 | 8.4 | 0.1 | 3.1
Cc1cccc(Nc2nc3nonc3nc2Nc2ccccc2I)c1 | 1.2 | 86.5* | -0.1 | 9.9
Cc1nc2ccc(NS(=O)(=O)c3ccc(C(C)C)cc3)cc2s1 | 2.0 | 32.0* | 0.1 | 6.3
CC(C)c1ccccc1NC(=O)CSc1nnc(CN2CCOCC2)n1C | 2.4 | 4.5 | 0.2 | 1.5
O=[N+]([O-])c1ccccc1S(=O)(=O)N1CCN(Cc2cccc(Br)c2)CC1 | 1.5 | -3.8 | -0.1 | 21.5
SMILES | GPR151 ag | TEAD-YAP block | FBW7 activator | MITF inh
O=C(CN1C(=O)NC(CCc2ccccc2)C1=O)NC12CC3CC(CC(C3)C1)C2 (centres undefined) | 0.3 | -3.0 | 0.3 | 12.9
CCCN(CCC)CCCNC(=O)c1nn(-c2ccc(OC)cc2)c(=O)c2ccccc12 | -1.9 | 2.2 | 0.3 | 14.5
CC(C)(C)c1ccc(S(=O)(=O)N/N=C/c2ccccc2[N+](=O)[O-])cc1 | -0.3 | 13.3 | 0.0 | 12.7
COc1ccc2nc(C3C(=O)c4ccccc4C3=O)ccc2c1 | -3.2 | 82.9* | -0.1 | 13.7
COc1ccccc1N1CCN(Cc2cccc(OC)c2OC)CC1 | 0.2 | 6.8 | 0.6 | 23.1
CCCCNC(=O)CSc1nc2ccccc2c2nc(-c3ccccc3)nn12 | -1.9 | 1.5 | 1.1 | 13.4
O=C1C(Cl)=C(Cl)C(=O)N1c1ccc(I)cc1 | -0.7 | 7.0 | 0.4 | 24.0
Cc1ccc(S(=O)(=O)Nc2ccc(NC(=O)c3ccc(Br)cc3)cc2)cc1 | -1.5 | 0.4 | 0.0 | -15.9
O=C1NC(c2ccccc2O)C(C(=O)c2ccccc2)C(O)(C(F)(F)F)N1 (centres undefined) | 0.3 | 4.2 | 0.1 | 3.5
NC(=O)c1ccccc1Nc1cc(NC(=O)C2CCc3ccccc32)ncc1C(F)(F)F (centres undefined) | 0.9 | 75.1* | 0.3 | 16.2
CCN(CC)CCOCCOc1cccc2ccccc12 | 0.7 | 1.5 | 0.1 | 0.7
O=S(=O)(NCC1CCCO1)c1ccc(-c2ccc(S(=O)(=O)NCC3CCCO3)cc2)cc1 (centres undefined) | -1.3 | 51.8* | 0.8 | 12.7
O=C(Nc1ccccc1-c1ccccc1)C(F)(F)F | -1.0 | -7.2 | 0.0 | 12.2
COc1ccc(/C=N/NS(=O)(=O)c2ccccc2)cc1CSc1ccccn1 | -0.5 | -6.2 | 0.1 | 9.8
CCOc1ccc(-n2c(=O)c3c(C)c(C)sc3n(CC(=O)NC3CCCC3)c2=O)cc1 | -0.2 | -3.0 | -0.1 | -0.6
COc1cc(C2C(C#N)=C(N)N(c3ccc(Br)cc3)C3=C2C(=O)CCC3)cc(OC)c1OC (centres undefined) | -0.7 | 20.1 | 0.3 | 10.4
CC(=O)O/N=C(\N)c1nonc1N1CCOCC1 | -1.7 | -6.7 | 1.9* | 19.6
Cc1ccc(C(=O)N/N=C/c2c3ccccc3cc3ccccc23)cn1 | 2.0 | 2.7 | 0.3 | 1.7
NC(=O)c1ccccc1Nc1cc(NC(=O)Cc2ccc(F)cc2)ncc1C(F)(F)F | 1.7 | 95.3* | 0.1 | 17.8
O=C(Nc1ccc2c(c1)CN(C(=O)c1ccco1)CC2)c1cccc2ccccc12 | 0.4 | 44.7* | -0.1 | 3.1
COc1ccc2sc(N(Cc3cccnc3)C(=O)c3cccc(C)c3)nc2c1 | 2.2 | 40.0* | 0.0 | -9.0
CC1CCCN(c2cc(NCC(=O)O)c3c4c(onc24)-c2ccccc2C3=O)C1 (centres undefined) | -1.5 | 67.4* | -0.6 | 58.8*
COCCCNC(=O)/C(C#N)=C/c1c(Oc2cc(C)cc(C)c2)nc2c(C)cccn2c1=O | -1.4 | 33.0* | 0.0 | 14.2
Cc1ccc(Oc2ccc(N3C(=O)c4cccc([N+](=O)[O-])c4C3=O)cc2)cc1C | 0.9 | 32.7* | -0.1 | -6.1
COc1ccc(C2/C(=C(\O)c3ccc(F)cc3)C(=O)C(=O)N2Cc2cccnc2)c(OC)c1 (centres undefined) | -0.4 | -1.1 | -0.1 | -2.1
SMILES | GPR151 ag | TEAD-YAP block | FBW7 activator | MITF inh
CCC1CCC2(CC1)SCC(=O)N2c1ccccc1 (centres undefined) | 4.6 | 2.3 | -0.1 | 7.3
COc1ccc(NC(=O)c2cc(S(=O)(=O)N3CCN(c4ccccc4F)CC3)ccc2F)cc1 | 2.5 | -4.8 | -0.1 | 5.4
CCOc1ccc(N(CC(=O)Nc2ccccc2C)S(=O)(=O)c2c(C)noc2C)cc1 | 1.0 | 55.1* | 0.7 | 12.8
COc1cc(C2C3=C(COC3=O)Nc3ccc4ccccc4c32)ccc1O (centres undefined) | 2.5 | 55.5* | -0.2 | -28.5
O=C(C[n+]1ccc2ccccc2c1)c1ccc2c(c1)OCCO2 | 0.2 | -15.8 | -0.1 | 0.3
COc1ccc(CCNc2nc(Nc3nc4ccccc4n3C)nc3c2ncn3-c2ccccc2)cc1 | -0.4 | 13.6 | -0.1 | 3.7
Cc1ccc(S(=O)(=O)Nc2ccccc2C(=O)Nc2nc3c(Cl)cccc3s2)cc1 | -0.2 | 33.2* | 0.0 | -9.5
